Results on 24 compounds are retold here after PubChem BioAssay AID493168 (National Center for Advancing Translational Sciences (NCATS), 2011).

Inconclusive results are not listed. Entries that show only a call come without a potency. The source made the active and inactive calls. Calls come from the whole dose curve; as a rule, active = well fitted inhibition curve with a large enough effect; inconclusive = small, poorly fitted or top-dose-only effect, or effect the other way; inactive = flat fitted curve, though single readings scatter.
Potency is the fitted concentration of half-maximal effect.

The target in the test is Ubiquitin carboxyl-terminal hydrolase 2 (Homo sapiens) (UniProt O75604). In words: Confirmation Assay for Inhibitors of Ubiquitin-specific Protease USP2a Using CHOP2 as the Reporter. Note: nearly all actives have a fitted effect of over 55% in size. The following applies: USP2 core, Ub-CHOP2 coupled reporter fluorescence; series mostly up to 38.3 µM. The essentials: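 Ub-CHOP2 cleavage coupled to reporter activation was read by fluorescence after 60 min at RT, with 25 nM final Ub-CHOP2 and substrate. Enzyme (10 nM final USP2 core) first sat 30 min with compound; data were normalized to NEM and fitted to concentration-response curves.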
Sequence of Ubiquitin carboxyl-terminal hydrolase 2 (Homo sapiens) (O75604 whole entry, looked up): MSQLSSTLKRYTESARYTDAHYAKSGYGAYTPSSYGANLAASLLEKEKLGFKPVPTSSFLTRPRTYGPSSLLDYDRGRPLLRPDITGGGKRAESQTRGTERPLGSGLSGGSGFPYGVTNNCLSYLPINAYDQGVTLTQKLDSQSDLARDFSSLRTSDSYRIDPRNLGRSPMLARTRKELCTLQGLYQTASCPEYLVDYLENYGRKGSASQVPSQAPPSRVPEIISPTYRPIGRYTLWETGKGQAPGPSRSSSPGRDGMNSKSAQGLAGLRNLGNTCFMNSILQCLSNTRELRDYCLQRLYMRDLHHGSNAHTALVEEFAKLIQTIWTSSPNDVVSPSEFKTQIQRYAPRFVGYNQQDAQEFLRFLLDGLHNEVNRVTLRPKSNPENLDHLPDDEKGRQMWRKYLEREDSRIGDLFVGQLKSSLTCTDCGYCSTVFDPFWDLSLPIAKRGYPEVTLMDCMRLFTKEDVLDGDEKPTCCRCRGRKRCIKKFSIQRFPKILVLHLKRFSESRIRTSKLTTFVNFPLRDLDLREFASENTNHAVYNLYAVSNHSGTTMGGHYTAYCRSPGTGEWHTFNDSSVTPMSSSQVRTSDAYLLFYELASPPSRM
`Oc1c(Cl)cc(Cl)c(Cl)c1Cc1c(O)c(Cl)cc(Cl)c1Cl`: the Potency was 5.21 µM (active).

`COc1ccc(/C=C2/SC(=S)N(c3ccc(S(=O)(=O)Nc4nccs4)cc3)C2=O)cc1`: the Potency is 13.1 µM (active).

Turning to `O=C(CC1Oc2ccccc2NC1=O)NCc1ccc(Cl)cc1` (centres undefined), the Potency entry was “inactive”.

`O=C(NN=Cc1ccc(N2CCOCC2)s1)c1ccc([N+](=O)[O-])cc1`: the Potency result is “inactive”.

For `Cc1ccc(-c2c(C#N)c(N)nc3c2CCCCC3)o1`, the Potency entry was “inactive”.

On to `Cc1cc(C)c(NC(=O)C[N+](C)(C)CC(O)COc2cccc3ccccc23)c(C)c1` (centres undefined), for which the Potency entry was “inactive”.

For the compound `CCC(C)(C(=O)NC1CCCCC1)N(C(=O)C1CCC(=O)N1)c1ccccc1` (centres undefined), the Potency entry is “inactive”.

`Cc1cc(C(=O)CSc2nnc(Nc3ccccc3F)s2)c(C)n1CC1CCCO1` (centres undefined): the Potency result was “inactive”.

For `Clc1ccc2c(N/N=C/c3ccc(Br)cc3)ccnc2c1`, the Potency is 13.1 µM (active).

For `CCC(CO)Nc1nc(CN2CCCCC2)nc2scc(-c3ccccc3)c12` (centres undefined), the Potency entry was “inactive”.

With `COc1ccccc1-c1nnc(SCC(=O)Nc2nc(-c3ccccc3)cs2)n1C`, the Potency entry is “inactive”.

Take `CCOc1ccc(Cn2c(=O)sc3ccccc32)cc1OC`: the Potency entry was “inactive”.

Consider `Cc1cc(C)cc(C(=O)Nc2ccc(N3CCCC3)cc2)c1`, for which the Potency entry was “inactive”.

In the case of `CCOC(=O)c1ccc(NC(=O)C2=C(C)Nc3nc(CCCO)nn3C2c2cccc(C)c2)cc1` (centres undefined), the Potency result was “inactive”.

Turning to `Cc1ccc(SCC(=O)Nc2ccc(C(=O)Nc3ccc(O)cc3)cc2)cc1`, the Potency result was “inactive”.

Regarding `O=[N+]([O-])c1cc(-c2nnc(Nc3ccccc3)c3ccccc23)ccc1N1CCOCC1`, the Potency result was “inactive”.

On to `O=C(Nc1ccc(Nc2ccncc2)cc1)c1ccc(Nc2ccnc3ccc([N+](=O)[O-])cc23)cc1[N+](=O)[O-]`, for which the Potency result is “inactive”.

As to `Cn1c(=O)c(C(=O)Nc2ncccc2O)c(O)c2ccccc21`, the Potency entry is “inactive”.

In the case of `C#CCOCCOCCOCCNc1nc(N2CCN(C(=O)CCCCCCCCCCNC(=O)Cn3cc(CCCCCN)nn3)CC2)nc(N2CCN(C(=O)CCCCCCCCCCNC(=O)Cn3cc(CCCCCN)nn3)CC2)n1`, the Potency is 10.4 µM (active).

Consider `CCCn1c(N2CCN(Cc3cccc(C)c3)CC2)nc2c1c(=O)[nH]c(=O)n2C`, for which the Potency result was “inactive”.

As to `CC(C)Cn1c(SCC(N)=O)nnc1-c1cccc(S(=O)(=O)N2CCOCC2)c1`, the Potency entry was “inactive”.

`CCn1c(=O)c(C(=O)Nc2ccccc2S(N)(=O)=O)c(O)c2ccccc21`: the Potency is 13.1 µM (active).

Turning to `CCC1=[N+](CC(=O)c2ccc(Br)cc2)CCn2c(C)ccc21`, the Potency result was “inactive”.

As for `CCOC(=O)N1CCN(C(=O)c2cc3c(ccc4ccccc43)oc2=O)CC1`, the Potency entry was “inactive”.
